# Sampled rows, rich in hits. Any-hit rate of the full collection: about 6.1%.
# DRD3 agonist: agonists of human D3 dopamine receptor | P35462 | D3R DiscoveRx beta-arrestin cells, luminescence, 90 min | max activation, % | 410,000 tested, 0.58% active | AID 652048; in the data active = max activation above about 30%; also: 0% is about no effect
# Target sequence (P35462 whole entry, looked up): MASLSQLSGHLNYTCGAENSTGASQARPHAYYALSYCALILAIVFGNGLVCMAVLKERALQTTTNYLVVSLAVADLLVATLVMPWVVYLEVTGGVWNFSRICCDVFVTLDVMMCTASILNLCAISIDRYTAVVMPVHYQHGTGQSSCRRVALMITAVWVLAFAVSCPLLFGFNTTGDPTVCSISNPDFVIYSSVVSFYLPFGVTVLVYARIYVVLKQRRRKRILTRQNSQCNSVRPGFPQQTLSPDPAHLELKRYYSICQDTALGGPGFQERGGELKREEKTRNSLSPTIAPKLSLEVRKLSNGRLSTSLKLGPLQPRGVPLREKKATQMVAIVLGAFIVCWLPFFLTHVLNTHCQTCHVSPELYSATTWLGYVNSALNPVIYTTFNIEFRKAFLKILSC
#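 Agonist mode: compounds and dopamine controls were applied to plated cells for 90 min at 37 degrees C after an overnight attachment at 1500 cells/well. Luminescent read-out followed 30 - 60 minutes at room temperature with DiscoveRx detection reagent.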
# DRD3 antagonist: blocks the human D3 dopamine receptor | P35462 | D3R cells, DiscoveRx beta-arrestin luminescence, antagonist mode; stronger effect = lower value | max response, negative = inhibition, % | 360,000 tested, 2.5% active | AID 652054; in the data active = max response below about -50%; inconclusive = no clear call, values can overlap the other calls; also: % is scaled to controls: 0 for no effect and ±100 for the full control effect
#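 Cells expressing the human receptor were seeded at 1500 cells/well, incubated overnight at 37 degrees C in 5% CO2, then exposed to library compounds with dopamine controls for 90 minutes at 37 degrees C before luminescent detection.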
# D1 agonist: agonists of human D1 dopamine receptor; 360,000 tested, 1% active; HEK293 T-REx D1 cells, calcium flux, agonist mode; activation, % at 2 µM; P21728; AID 504660; in the data active = activation above about 30%; also: 0% is about no effect
#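 Tetracycline-induced HEK293 TREx D1 cells, force-coupled to calcium signalling, were dye-loaded with a no-wash calcium kit. Compound was pin-added after a 10 s baseline. Fluorescence was read kinetically at 1 cycle/s for 180 s, with calcium rises flagged as agonism.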
# D1 antagonist: antagonists of human D1 dopamine receptor. P21728. HEK293 TREx D1 cells, calcium flux, dopamine EC80; stronger effect = lower value. activity change, negative = inhibition, % at 10 µM. 360,000 tested, 3.2% active; in the data active = activity change below about -30%; also: % is scaled to controls: 0 for no effect and ±100 for the full control effect
#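 Cells carrying a force-coupled, tetracycline-inducible human D1 receptor report calcium flux. Each well gets a 10 s baseline, compound with 180 s monitoring, then an EC80 dopamine stimulus with a second 180 s kinetic read.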
# D1 potentiator: human D1 dopamine receptor positive modulation; P21728; potentiation, % at 10 µM; 360,000 tested, 0.036% active; HEK293 TREx D1 cells, calcium flux, dopamine EC20 potentiation; AID 504651; in the data active = potentiation above about 30%; also: 0% is about no effect
# Numbers without * were called inactive; ? = inconclusive; nt = no result shown; ! = a repeat was not active.
SMILES,DRD3 agonist,DRD3 antagonist,D1 agonist,D1 antagonist,D1 potentiator
O=C(NCCCN1CCN(c2ccccc2)CC1)c1ccc2nc(CCc3ccccc3)oc2c1,12.5,nt,32.5*,-59.9*,-4.2
CCc1nc2ccc(C(=O)NCCCN3CCCC3=O)cn2c1N(CC)C(C)=O,-4.7,-55.9*,nt,nt,nt
COc1cc(/C=N/N=C2\CC3CCC2(C)C3(C)C)ccc1O (stereo unspecified),7.4,12.6,2.6,-59.9*,0.2
CCN(CC(=O)NCCc1ccccc1)S(=O)(=O)c1ccc(Br)cc1,-8.9,-13.3,5.8,-37.2*,-0.8
O=C(/C=C/c1cccc(Cl)c1)c1nc2ccccc2[nH]1,-5.8,-56.5*,1.0,-14.0,-8.5
CCCCCc1ccc(OCCCC[n+]2ccc(C)cc2)c(CCCCC)c1,-4.9,-5.9,202.1*,-12.1,20.2
O=C(NN=Cc1ccc2c(c1)OCO2)NN=Cc1ccc2c(c1)OCO2,45.7*,45.4,nt,nt,nt
Cc1ccc(C)c(CSc2nnc3[nH]c(=O)cc(-c4ccccc4)n23)c1,19.6,nt,-0.5,nt,-2.2
CCC(C(=O)Nc1ccccc1F)n1nc(C)c2c(C)n(-c3ccccc3)nc2c1=O (stereo unspecified),1.7,14.4,13.0,11.3,10.7
CCOc1ccc(NC(=O)CC2C(=O)N(c3ccccc3)C(=O)N2C2CCCCC2)cc1 (stereo unspecified),1.8,nt,-1.6,-1.5,-1.6
COc1ccc2ncc3c(-c4ccccc4)nn(-c4ccc(C)c(C)c4)c3c2c1,2.7,nt,-2.4,-3.9,-0.7
O=C(COc1ccc(Cl)cc1Cl)NC(=O)N1CCOCC1,-4.8,-58.2*,-0.2,9.6,4.8
CN(CC(=O)Nc1cccc(F)c1)S(=O)(=O)c1ccc2c(c1)n(C)c(=O)c(=O)n2C,-8.7,nt,-0.7,12.9,-2.5
O=C(Nc1nnc(S(=O)(=O)N2CCCc3ccccc32)s1)c1ccc(Cl)cc1,1.9,nt,0.5,5.5,-1.2
C=Cc1ccc(CC2(C)C(=O)Nc3c(Cl)cccc32)cc1 (stereo unspecified),-4.1,-66.8*,nt,nt,nt
COc1ccc(CNC(=O)C2CCN(C(=O)c3ccc(-c4ccccc4)cc3)CC2)cc1,0.9,-12.4,2.2,-5.3,0.6
CC(C)(C)OC(=O)n1c2ccsc2c2cnn(Cc3ccccc3F)c(=O)c21,nt,nt,0.2,10.4,4.8
Cc1cccn2c(Nc3ccccc3)c(-c3ccc(N4CCOCC4)cc3)nc12,-8.2,nt,-0.7,-44.8*,-1.2
CCN(CC)S(=O)(=O)c1ccc2c(c1)N(CC(=O)NCCCN1CCN(c3cc(C)ccc3C)CC1)C(=O)CO2,-19.6,nt,13.4,-13.2,-0.1
Oc1ccccc1CNCC12CC3CC(CC(C3)C1)C2,-20.4,16.3,53.2*,0.7,-7.3
CN(C(=O)C1=CC(c2ccc3c(c2)OCO3)=NS(=O)(=O)N1C)c1ccccc1,-11.8,nt,3.7,-19.2,-2.4
CCOC(=O)c1cccc(NC(=O)CN2C(=O)CC(C)(C)Sc3ccccc32)c1,6.1,nt,17.6,-0.4,-1.6
Cc1ccc(N(C)S(=O)(=O)c2ccc(-c3cnc(C4CC4)o3)cc2)cc1,-2.3,-26.3,12.6,-31.7*!,-3.4
Cc1cc(OCC(=O)N2CCN(c3ccccc3)CC2)c2c(C)cc(=O)oc2c1,-13.5,4.2,1.2,13.2,1.4
Cc1ccc(NC(=O)CN(C)C(=O)COc2cc(F)ccc2[N+](=O)[O-])cc1,-17.0,-53.1*,2.6,-2.3,-3.8
SMILES,DRD3 agonist,DRD3 antagonist,D1 agonist,D1 antagonist,D1 potentiator
CN(C)CCN1CCN(C2CN(Cc3cn(Cc4ccc(C(F)(F)F)cc4)nn3)S(=O)(=O)C2)CC1 (stereo unspecified),-5.9,?,nt,nt,nt
COc1ccc(C(=O)NCc2ccccn2)cc1,-4.5,-65.0*,1.2,-1.6,5.1
Cc1ccc2c(c1)N(S(=O)(=O)c1ccc(F)cc1)C(C(C)(C)C)CO2 (stereo unspecified),-8.3,?,6.2,-40.4*,7.8
O=C(N/N=C/C1=C(N2CCOCC2)C(=C\c2ccccc2)/CC1)Nc1ccccc1,-4.9,11.0,1.7,4.6,7.1
CC(=O)Nc1ccc(S(=O)(=O)NC(C)C(=O)NCC(c2ccco2)N2CCCCC2)cc1 (stereo unspecified),0.2,30.2,0.5,-46.4*,-2.3
CCC(Cc1ccccc1)NC(=O)Cn1ncc2c3ccccc3n(Cc3ccccc3)c2c1=O (stereo unspecified),-8.2,nt,9.3,-19.4,-4.4
Cc1cc(C)nc(SCc2cc(=O)c(OC(=O)c3cccc([N+](=O)[O-])c3)co2)n1,110.7*,67.7,1.2,-19.7,-9.9
O=C(NCc1ccc(F)cc1)c1ccc(CS(=O)Cc2ccc(Cl)cc2)o1 (stereo unspecified),-18.2,nt,16.7,-25.6,-5.3
COc1ccc(NC(=O)C(C)n2nc(-c3ccc(C)c(C)c3)ccc2=O)cc1OC (stereo unspecified),9.4,nt,-0.2,-5.6,-0.6
CC(=O)c1cccc(CN2CCCC(C(=O)c3ccc4c(c3)OCO4)C2)c1 (stereo unspecified),-9.7,-23.3,7.4,-13.5,-3.5
O=C(CN1/C(=C(/O)c2ccccc2)C(=O)c2ccccc2S1(=O)=O)c1ccccc1,-1.5,-88.2*,1.3,-4.2,-2.0
COc1ccc(C(=O)C[n+]2ccc3c(c2)nc(-c2cc(OC)c(OC)cc2OC)n3C)cc1,-8.3,-16.3,1.0,-30.9*,-3.9
COc1ccc(-c2noc(CN(C(=O)c3cccs3)C(C)C)n2)cc1,7.7,-18.8,36.9*,-3.5,-1.3
COc1cc(NC(=O)c2cc3nc(-c4ccc(C)cc4)cc(C(F)(F)F)n3n2)cc(OC)c1OC,0.1,nt,-3.0,4.0,-0.6
O=C(COc1ccccc1)NCC(=O)N/N=C/c1ccc(Cl)cc1,-1.0,-7.3,10.4,-12.9,-2.4
Cn1c(=O)n(C)c2cc([N+](=O)[O-])c(N3CCN(C(=O)c4ccc(F)cc4)CC3)cc21,0.8,6.0,2.8,-1.3,-3.1
Cc1cccc(C)c1OCc1nc2c3c(-c4ccccc4)c(-c4ccccc4)oc3ncn2n1,5.4,nt,-2.7,-9.3,-0.8
COCCNC(=O)c1c(N)n(CCCn2ccnc2)c2nc3ccccc3nc12,-3.3,-3.0,1.5,-47.2*,-8.9
COc1ccc(N=C2C(=O)Nc3ccccc32)cc1,-43.4,?,1.1,2.3,-3.3
COc1cc(NC(=O)c2ccc3oc(=O)c(S(=O)(=O)c4ccccc4)cc3c2)cc(OC)c1,1.0,nt,2.4,4.5,1.9
CCc1cc2c(cc3c(=O)n(CC(=O)NC4CCC(C)CC4)nc(CC)n32)s1 (stereo unspecified),1.5,nt,0.4,12.0,-3.8
CCOc1cc(CN2CCN(S(=O)(=O)c3ccc(C)cc3)CC2)ccc1OC,-1.7,nt,-1.0,6.8,0.1
CCn1cnc2c(Nc3cc(F)cc(F)c3)nc(C(=O)COc3c(F)c(F)cc(F)c3F)nc21,nt,nt,0.7,-3.8,-6.3
COc1cccc(C(C)(O)c2nc(-c3ccoc3)cs2)c1 (stereo unspecified),-9.5,-94.7*,nt,nt,nt
CC[C@H](C)/C=C(C)/C=C/C(=O)Cc1cc(O)c(C)c(O)c1C=O,8.3,0.0,13.5,-16.3,-7.3
Cc1ccc(CNC(=O)c2ccc(Cn3c(SCc4ccc(F)cc4)nc4cccnc43)cc2)o1,4.0,nt,4.7,-18.9,-3.5
